Source: PubChem BioAssay (National Center for Advancing Translational Sciences (NCATS))
Shown is part of a subset that was picked to be rich in hits.
IL-1B inflam inh: qHTS for Inhibitors of Inflammasome Signaling: IL-1-beta AlphaLISA Primary Screen; THP-1 LPS/ATP IL-1B secretion, AlphaLISA, 16 h; stronger effect = lower value; activity change, % at 57.5 µM; 4.7% of 360,000 active; AID 743279, 2014; in the data active means activity change below about -50%; inconclusive means mostly about -30% to -49%
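THP-1 cells pretreated 1 hr with compounds (up to 57.5 uM final), then stimulated with LPS (250 ng/mL final) plus ATP (1.25 mM final); secreted IL-1B measured by AlphaLISA after 16 hr, decreased signal indicating inhibition.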
12-LOX inh: Primary qHTS assay for inhibitors of human arachidonate 12S-lipoxygenase (ALOX12): Round 2; purified 12hLO, xylenol orange hydroperoxide absorbance; Potency, µM (doses to about 108 µM), inactives show at the highest dose activity change, negative = inhibition, most hits filed as inhibitors; 1.1% of 580,000 active; AID 1671190, 2021; further: potency means the concentration at half of the fitted maximal effect
Target sequence (P18054 whole entry, looked up): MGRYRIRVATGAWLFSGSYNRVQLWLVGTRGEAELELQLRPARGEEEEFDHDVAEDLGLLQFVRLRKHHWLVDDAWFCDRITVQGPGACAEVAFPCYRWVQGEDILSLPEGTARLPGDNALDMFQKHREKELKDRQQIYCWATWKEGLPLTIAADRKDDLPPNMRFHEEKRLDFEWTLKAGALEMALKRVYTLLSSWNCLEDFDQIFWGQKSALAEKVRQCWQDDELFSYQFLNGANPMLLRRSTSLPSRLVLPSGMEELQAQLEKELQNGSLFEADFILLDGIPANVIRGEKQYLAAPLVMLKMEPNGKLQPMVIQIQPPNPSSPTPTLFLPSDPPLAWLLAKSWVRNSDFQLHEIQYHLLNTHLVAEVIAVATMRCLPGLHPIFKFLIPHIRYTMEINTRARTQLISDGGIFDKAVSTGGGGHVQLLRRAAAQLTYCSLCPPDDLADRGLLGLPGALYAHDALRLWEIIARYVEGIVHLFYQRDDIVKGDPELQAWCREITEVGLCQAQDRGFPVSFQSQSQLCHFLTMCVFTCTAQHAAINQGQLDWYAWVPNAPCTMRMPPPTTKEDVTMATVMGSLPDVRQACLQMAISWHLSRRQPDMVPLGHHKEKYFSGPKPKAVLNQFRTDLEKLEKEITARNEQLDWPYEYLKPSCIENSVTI
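Purified human 12hLO at 150 nM in 25 mM Hepes, 0.01% Triton X-100, pH 7.0, preincubated 15 min at room temperature with compound. Reaction started with 40 uM arachidonic acid, 30 min at room temperature. Hydroperoxide measured by Fe-xylenol orange, 573/405 nm absorbance ratio.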
DT40 TDP1 CPT: qHTS for Inhibitors of human tyrosyl-DNA phosphodiesterase 1 (TDP1): qHTS in cells in presence of CPT; chicken DT40 Tdp1-/-;hTDP1 cells + 20 nM CPT, ATP luminescence, 48 h; Potency, µM (doses to about 46.2 µM), for inactives: at the top dose activity change, negative = growth inhibition, usual class: inhibitors; 12% of 420,000 active; further: potency means the concentration at half of the fitted maximal effect; nearly all actives have a fitted effect of over 55% in size
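Cell growth measured by CellTiter-Glo luminescence after a minimum 48 h, 37 C compound exposure with 20 nM CPT in Tdp1-knockout DT40 cells stably expressing hTDP1, seeded 400/well; qHTS titration format.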
HT1080-NT tox: qHTS for induction of synthetic lethality in tumor cells producing 2HG: qHTS for the HT-1080-NT fibrosarcoma cell line; 1.6% of 360,000 active; HT-1080-NT fibrosarcoma viability, CellTiter-Glo ATP luminescence, 48 h; Potency, µM (titrated, usually from 46.1 µM), for the others: top-dose activity, negative = less viability, hits mostly cytotoxic;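 further: NT is the 2HG producing partner of a matched IDH1 knockdown line; potency means the concentration at half of the fitted maximal effect; 0% = DMSO-treated cells and -100% = media-only wells without cells; nearly all actives have a fitted effect of over 55% in size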
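HT-1080-NT; 750 cells/well; 5% FBS RPMI; 48 h compound, 37 degrees C; CellTiter-Glo luminescence; curve fitting and curve-class assignment.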
DT40 TDP1 no CPT: qHTS for Inhibitors of human tyrosyl-DNA phosphodiesterase 1 (TDP1): qHTS in cells in absence of CPT. DT40 Tdp1-/- hTDP1 cells, no CPT, ATP luminescence, 48 h. Potency, µM (doses to about 46.2 µM), for inactives: at the top dose activity change, negative = growth inhibition, hits mostly inhibitors. 15% of 420,000 active. AID 686978, 2013; further: potency means the concentration at half of the fitted maximal effect; nearly all actives have a fitted effect of over 55% in size
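Cells were dispensed at 400 per well, compounds added by pin tool, plates incubated ≥48 hr at 37 °C, then CellTiter-Glo added for 30 min at room temperature before luminescence reading. Line: DT40 Tdp1-/- complemented with hTDP1; camptothecin omitted.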
HT1080 IDH1KD tx: qHTS for induction of synthetic lethality in tumor cells producing 2HG: qHTS for the HT-1080-IDH1KD cell line. HT-1080 IDH1 knockdown viability, ATP luminescence, 48 h. Potency, µM (top dose mostly 46.1 µM), without a hit: top-dose activity, negative = toxicity, hits mostly cytotoxic. 2% of 360,000 active. AID 686971, 2013;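 further: potency means the concentration at half of the fitted maximal effect; 0% = DMSO wells and -100% = cell-free medium wells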
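% activity derives from luminescence (CellTiter-Glo), normalised to DMSO and no-cell wells. HT-1080-IDH1KD cells, 750/well, had 48 h compound exposure at 37 °C.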
Numbers without * were called inactive; u = inconclusive; x = no result given; [ ] = remark or other dose. Unless noted, the call rests on the fitted dose curve; in most records, active means well fitted curve in the direction sought with a large enough effect; inconclusive means small, poorly fitted or top-dose-only effect, or another doubt; inactive means no such curve, though single readings can be large; an effect the other way counts as inactive or inconclusive. Unless noted, on the % scale 0 is the no-effect control and ±100 the full control effect.

SMILES	IL-1B inflam inh	12-LOX inh	DT40 TDP1 CPT	HT1080-NT tox	DT40 TDP1 no CPT	HT1080 IDH1KD tx
C=C(C)C(=O)N1CCN(C(=O)C(=C)C)c2ccccc21	21.6	2.4%	0.3%	-9.5%	-4.6%	2.4%
COc1cccc(-c2cc(C(F)(F)F)n3nc(N)nc3n2)c1	-3.2	0.0%	-21.5%	0.5%	u	2.0%
Cc1cccc(-c2ccc3[nH]c4c(c3c2)CCN2C[C@@H]([C@H](C)O)[C@@H](N(C)C(=O)Nc3ccc(F)cc3)C[C@@H]42)c1	-23.4	-0.4%	16.4µM*	20.6µM*	18.4µM*	u
O=C(Nc1ccncc1)c1ccc2c(c1)C(=O)N(C1CCCCC1)C2=O	30.2	0.0%	18.4µM*	-14.4%	23.1µM*	u
CCOC(=O)c1c(C)[nH]c(C)c1C(=O)CSc1nnc(-c2ccc(OC(F)F)cc2)o1	17.9	-6.3%	u	u	11.6µM*	u
O=C(N/N=C/C=C/c1ccco1)c1cnccn1	-4.9	352.2%	-9.3%	10.3%	-19.6%	4.3%
CN(CC1CCN(CCc2ccc(F)cc2)CC1)C1CCN(Cc2cccnc2)CC1	x	6.5%	x	x	x	x
COc1ccc(S(=O)(=O)NC(=O)C2(C)CCN2C(=O)CCC2CCCC2)cc1OC (stereo unspecified)	34.8	u	u	7.3%	-5.1%	u
Clc1cccc(-c2nc(-c3ccccn3)no2)c1	13.3	0.7%	-20.7%	u	u	u
Cc1cc(C)c2cc(CN(CC3CCCO3)C(=S)NCc3ccco3)c(=O)[nH]c2c1 (stereo unspecified)	u	u	u	-17.2%	u	-10.7%
CC1CCN(S(=O)(=O)c2ccc3nc(Nc4cccc(F)c4)ccc3c2)CC1	x	u	20.6µM*	x	20.6µM*	x
COCCn1c(=NC(=O)CCS(=O)(=O)c2ccccc2)sc2ccccc21	-18.8	1.5%	20.6µM*	5.9%	16.4µM*	2.9%
COc1ccc(Cl)cc1C(Nc1cccnc1)c1ccc2cccnc2c1O (stereo unspecified)	-66.4*	u	u	u	u	10.3µM*
CN(C(=O)c1ccc(C(F)(F)F)cc1)C1CCCc2ccccc21 (stereo unspecified)	x	-7.6%[176 µM]	x	x	x	x
COc1ccc(/C=C/c2ccc3ccccc3n2)c(OC)c1	x	x	15.8µM*	x	11.2µM*	x
COc1ccc(C2c3[nH]c4ccccc4c3CCN2Cc2ccoc2)c(F)c1 (stereo unspecified)	0.0	-9.5%	u	u	16.4µM*	-22.7%
CN(C)Cc1cc(C[C@@H]2C[C@H](NC(=O)COc3ccccc3)C2(C)C)no1	x	30.4%[176 µM]	x	x	x	x
CCCCOC(=O)NC1CCc2cc(OC)c(OC)c(OC)c2-c2ccc(SC)c(=O)cc21 (stereo unspecified)	31.0	-17.9%	0.0164µM*	0.0082µM*	0.0146µM*	0.0092µM*
Cc1ccc(NC(=O)Cn2c(=O)oc3cc(S(=O)(=O)N4CCCCC4)ccc32)c(Cl)c1	x	-17.3%	u	x	11.6µM*	x
Cc1ccc(CS(=O)Cc2ccc(C(=O)N3CCN(c4ccccn4)CC3)o2)cc1 (stereo unspecified)	1.5	0.2%	20.6µM*	-0.1%	u	3.0%
Cc1ccc(C(O)(C(=O)NN(C(=O)c2ccccc2)c2ccccc2)c2ccc(C)cc2)cc1	4.0	-7.3%	u	-17.7%	u	-21.4%
O=C(c1ccoc1)N1CCC(c2noc(CO)n2)C1 (stereo unspecified)	x	51.3%	x	x	x	x
O=C(c1ccc2ccccc2c1)C1CCCN(C(=O)CN2C(=O)CSC2=O)C1 (stereo unspecified)	-0.6	3.5%	-8.5%	15.4%	-14.1%	14.4%
CCCNC(=O)c1onc(CSc2ccc(F)c(F)c2)c1C(=O)NCCC	1.2	-1.9%	14.6µM*	7.1%	u	2.4%
O=C(Nc1ccc(F)c(F)c1)c1cc(S(=O)(=O)N2CCc3ccccc32)ccc1F	x	u	10.3µM*	x	10.3µM*	x
SMILES	IL-1B inflam inh	12-LOX inh	DT40 TDP1 CPT	HT1080-NT tox	DT40 TDP1 no CPT	HT1080 IDH1KD tx
CC(=O)NS(=O)(=O)c1ccc(N=c2ssc3c2-c2ccc(C)cc2NC3(C)C)cc1	9.8	15.8µM*	-27.5%	-6.4%	u	-19.4%
COc1cccc(N2CCN(c3ncnc4c3c(-c3ccccc3)cn4-c3cccc(C(F)(F)F)c3)CC2)c1	x	-22.3%	-14.6%	x	u	x
CCOC(=O)C[C@H]1c2ccccc2S(=O)(=O)N1c1cccc(OC)c1	18.7	-11.1%	u	-9.8%	u	5.5%
O=C(Nc1ccc2nn(-c3ccccc3)nc2c1)c1cc2ccccc2o1	x	-5.7%	u	x	14.6µM*	x
CS(=O)(=O)c1ccc(/C=C2\C=Cc3ccccc32)cc1	x	x	u	x	20µM*	x
Cc1ccc(N=C2NC(=O)/C(=C/c3cccnc3)S2)cc1C	0.0	u	-15.8%	0.2%	-20.6%	-3.4%
COc1ccccc1N1C(=O)CN(S(=O)(=O)c2ccccc2)CC1(C)C(=O)NCCC(C)C (stereo unspecified)	x	18.5%	x	x	x	x
COCCNc1nc2cc(C(=O)N3CC[C@H](CO)[C@@H](O)C3)ccc2n1C	x	20.1%	x	x	x	x
C=C(C(=O)c1ccccc1)C(C(=C)C(=O)c1ccccc1)c1ccc(OC)cc1	-61.4*	166.5%	10.3µM*	3.9%	5.17µM*	-5.8%
COCCN1CCC(CN(Cc2ccncc2)C(=O)[C@@H]2C[C@@H]3C=C[C@H]2C3)CC1	x	42.6%	x	x	x	x
O=C(NN=C(C1CC1)C1CC1)C(c1ccccc1)c1ccccc1	x	63.1%	x	x	x	x
COCCNc1nc(NCCOc2ccccc2Cl)c2sccc2n1	-22.9	u	13µM*	u	16.4µM*	u
CC(C)NC(=O)C1C(c2ccccc2)=Nc2ccccc2N1C(=O)c1cc(Cl)cc(Cl)c1 (stereo unspecified)	1.0	-14.4%	23.1µM*	16.4µM*	u	16.4µM*
COC(=O)[C@@]12C[C@@H](CC(=O)N3CCCCC3)C(=O)N(CCc3ccc(OC)c(OC)c3)C1=CCC(C)(C)C2	-8.2	0.5%	u	5.8%	u	4.7%
C[C@@]12C(=O)Nc3cc(Cl)ccc3C(=O)N1[C@H]1c3cc(Cl)ccc3OC[C@@H]1[C@@H]2c1ccccc1	-12.5	-2.1%	18.4µM*	u	u	u
CCN(CCNC(=O)C1Cn2cccc2C(=O)N1C)Cc1ccccc1 (stereo unspecified)	x	29.4%	x	x	x	x
COc1ccc(N=C2NC(=O)/C(=C/c3ccc(O)c(OC)c3)S2)cc1	-66.5*	-17.6%	u	-16.4%	u	2.5%
